Assay results: PubChem BioAssay (NCATS)
Results filed as inconclusive are left out. Calls of active or inactive are those of the source. Unless noted, the rule behind the calls is not given here.

Legend:
[1] = qHTS profiling of the MIPE4 collection as inhibitors of Plasmodium falciparum (3D7) proliferation (AID 743344);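 note: scaled between DMSO vehicle wells and 0.29 µM artemisinin as full inhibition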; settings: P. falciparum 3D7 in erythrocytes, SYBR Green DNA fluorescence, 72 h; at 28.5 µM unless noted
Summary of the method: (§1)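 Erythrocytes infected with P. falciparum (0.3% parasitemia, 2.5% hematocrit) incubated with compounds 72 h at 37 C, 5% CO2. Lysis with saponin/Triton buffer containing SYBR Green I, overnight at room temperature in the dark; DNA fluorescence (485/535 nm) normalised to 0.29 uM artemisinin and DMSO.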

[2] = qHTS profiling of the MIPE4 collection as inhibitors of Plasmodium falciparum (DD2) proliferation (AID 743345); settings: P. falciparum Dd2 in erythrocytes, SYBR Green DNA, 72 h; at 28.5 µM unless noted
Summary of the method: as §1

[3] = qHTS profiling of the MIPE4 collection as inhibitors of Plasmodium falciparum (DD2) proliferation (Rep 2) (AID 743346); settings: P. falciparum Dd2 in erythrocytes, SYBR Green DNA, 72 h; at 28.5 µM unless noted
Summary of the method: as §1

[4] = qHTS profiling of the MIPE4 collection as inhibitors of Plasmodium falciparum (HB3) proliferation (AID 743347);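 note: plate controls were DMSO vehicle wells for no effect and artemisinin wells for full effect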; settings: P. falciparum HB3 in erythrocytes, SYBR Green DNA, 72 h; at 28.5 µM unless noted
Summary of the method: as §1

[5] = High-throughput drug toxicity screening in the BPDCN cell line Gen2.2 (AID 1224824); settings: Gen2.2 BPDCN cells; at 45.8 µM (top of the series) unless noted;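 note: cells exposed to compounds for 48 h before reading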
Summary of the method: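 Readout is ATP luminescence from Gen2.2 cells after two days of drug exposure in serum-containing medium at 37 °C. Values express percent activity, with vehicle defining full signal and 9.2 uM bortezomib defining zero.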

[6] = High-throughput drug toxicity screening in the BPDCN cell line Cal-1 (AID 1224825); settings: Cal-1 BPDCN cell viability, qHTS; at 45.8 µM (top of the series) unless noted
Summary of the method: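 Cal-1 cells, 500 per well in phenol-red-free RPMI with 10% FBS, exposed to compounds for 48 hours at 37C, 5% CO2. Viability read by CellTiter-Glo luminescence; percent activity normalized to DMSO (100%) and 9.2 uM bortezomib final (0%).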

[7] = qHTS assay for measurement of the activity of small molecule inhibitors on Zika virus induced Caspase-3 activity in human iPSC derived neural progenitor cells (hNPCs) (AID 1224857; active = well fitted inhibition curve with a large enough effect; note: % of control where 0% means no effect; nearly all actives have a fitted effect of over 65% in size)
Summary of the method: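 Cells were plated at 350 per well and grown 16 to 20 hours. Compound pretreatment lasted one hour, after which ZIKV (2 FFU/cell) was added for 6 hours. Percent inhibition was normalized between uninfected and infected controls.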

[8] = qHTS assay for measurement of the activity of small molecule inhibitors on Zika virus induced Caspase-3 activity in human astrocytoma cells (AID 1224859; active = well fitted inhibition curve with a large enough effect;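 note: plate controls were ZIKV-infected untreated cells for no effect and uninfected cells for full effect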)
Summary of the method: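 Percent inhibition of virus-induced caspase-3/7 signal is calculated against uninfected and ZIKV-infected control cells. Cells are SNB-19, infected at 2 FFU/cell for 6 h after 1 h compound exposure.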

[9] = qHTS Screen of the MIPE 4.0 Collection Against Ewings Sarcoma (RDES) (AID 1259252; active = well fitted inhibition curve with a large enough effect; note: nearly all actives have a fitted effect of over 35% in size; note: potency is the fitted concentration of half-maximal effect)
Summary of the method: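 Log-phase cells in RPMI with 5% FBS attached for 4 h, then received compounds as a titration for 48 h at 37C, 5% CO2. Viability was read by CellTiter-Glo luminescence and normalized to DMSO and no-cell wells.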

Row | SMILES | parasite growth, % of DMSO control [1] | parasite growth remaining, % of DMSO control (lower = more inhibition) [2] | parasite growth, % of control (lower = inhibition) [3] | growth, % of control [4] | cell viability, % of control (lower = more cytotoxic) [5] | viability (% of control) [6] | Potency [7] | Potency [8] | Potency [9]
1 | CCC[C@@H](NC(=O)[C@@H]1[C@H]2CCC[C@@H]2CN1C(=O)[C@@H](NC(=O)[C@@H](NC(=O)c1cnccn1)C1CCCCC1)C(C)(C)C)C(=O)C(=O)NC1CC1 | 9.1% | 61.2% | 19.9% | 10.3% | 48.1% | 63.1% | inactive | inactive | inactive
2 | CN1CC(=O)NC1=NC(=O)Nc1cccc(Cl)c1 | 78.1% | 83.9% | 23.4% | 98.8% | 3.29% | 31.9% | inactive | inactive | inactive
3 | COc1cc2ncnc(Nc3cc(Br)c(O)c(Br)c3)c2cc1OC | 10.7% | 54.4% | 43.2% | 5.25% | 15.7% | 11% | inactive | inactive | 0.0418 µM (active)
4 | CN[C@@H](C)[C@H]1[C@H](O)C[C@@]2(C)[C@@H]3CC[C@H]4C(C)(C)[C@@H](NC)CC[C@@]45C[C@@]35CC[C@]12C | 16.9% | 50.3% | 12.6% | 13.3% | 71.1% | 89.5% | inactive | inactive | inactive
5 | C[C@@]1(C(=O)Nc2ccc(F)nc2)CCCN1c1nc(Nc2cc(C3CC3)[nH]n2)c2cccn2n1 | 10.3% | 14.6% | 23.8% | 4.94% | 131% | 17.3% | inactive | inactive | 2.64 µM (active)
6 | O=C(c1ccc(C(=O)N2CCC(N3CCCC3)CC2)c(Nc2ccccc2)c1)N1CCC(N2CCCC2)CC1 | 80.6% | 66.3% | 33.2% | 82.3% | 483% | 113% | inactive | inactive | 16.6 µM (active)
7 | CC1(C)OC2CC3C4CC(F)C5=CC(=O)C=CC5(C)C4C(O)CC3(C)[C@]2(C(=O)CO)O1 (some centres not stated) | 52.8% | 89.8% | 7.06% | 47.9% | 77.5% | 52% | inactive | inactive | inactive
8 | CN(C)CCOc1ccc(-c2nc(-c3ccc4c(c3)CCC4=NO)c(-c3ccncc3)[nH]2)cc1 | 4.92% | 6.01% | 6.72% | 2.95% | 7.29% | 36.1% | inactive | inactive | 33.2 µM (active)
9 | C=C1[C@H](n2cnc3c(=O)[nH]c(N)nc32)C[C@H](O)[C@H]1CO | 53.5% | 88% | 34.7% | 42.8% | 147% | 8.7% | inactive | inactive | 9.35 µM (active)
10 | O=c1[nH]c(=O)n([C@H]2C[C@@H](O)[C@@H](CO)O2)cc1I | 85% | 39.2% | 77.7% | 62.7% | 138% | 87.5% | inactive | inactive | inactive
11 | C[C@@H]1O[C@@H](O[C@H]2CC[C@@]3(C)[C@H](CC[C@@H]4[C@H]3C[C@@H](O)[C@]3(C)[C@@H](C5=CC(=O)OC5)CC[C@]43O)C2)C[C@H](O)[C@@H]1O[C@H]1C[C@H](O)[C@H](O[C@H]2C[C@H](O)[C@@H](O)[C@@H](C)O2)[C@H](C)O1 (stereo in doubt) | 57.6% [at 57.5 µM] | 91.8% [at 57.5 µM] | 67.5% [at 57.5 µM] | 57% [at 57.5 µM] | 7.85% [at 92.2 µM] | 4.87% [at 92.2 µM] | inactive | inactive | 0.34 µM (active)
12 | CN(C)c1nc(Cc2ccc(NC(=O)c3ccc(C(F)(F)F)cc3)cc2)nc(N(C)C)c1CC(=O)O | 88.9% | 90.9% | 75.7% | 95.1% | 204% | 132% | inactive | inactive | inactive
13 | COC1CCC(C(=O)c2ccc3nc4c(cc3c2)CCCO4)CC1 (configuration not stated) | 21.8% | 31.2% | 15.9% | 11.8% | 98% | 85.9% | inactive | inactive | 13.2 µM (active)
